Vaccinia mCherry – vaccinia inhibition (mCherry reporter). Vaccinia virus mCherry reporter infection, fluorescence. Potency, µM (series often up to 36.5 µM), without a hit: at the highest dose activity change, negative = inhibition, hits mostly inhibitors. 310,000 compounds, 0.63% hits; calls by dose curve; tested in A549 cells; further: potency means the concentration at half of the fitted maximal effect; nearly all actives have a fitted effect of over 35% in size
HCMV inh – inhibitors of human cytomegalovirus. HFF cells, HCMV-luciferase reporter, 72 h; stronger effect = lower value. activity change, negative = inhibition, % at 57.5 µM. 410,000 compounds, 4.5% hits. AID 1259415; in the data active means activity change below about -60%; inconclusive means no clear call, values can overlap the other calls; inactive means above about -39%
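Steps: HFFs plated, 16 h 37C; compounds added; HCMV-luciferase added to MOI 1 PFU/cell; 72 h 37C; OneGlo reagent, 5 min room temperature; luminescence read, normalized to controls.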
HCV inhibitor – inhibitors of hepatitis C virus infection; Huh7.5.1 HCVcc-Cre infection, luciferase reporter, 44 h; Potency, µM (doses to about 41.8 µM), for inactives: top-dose activity change, negative = inhibition, most hits filed as inhibitors; 340,000 compounds, 3.4% hits; AID 651820; active means well fitted inhibition curve with a large enough effect; inconclusive means small, poorly fitted or top-dose-only effect, or another doubt; inactive means no such curve, though single readings can be large or run the other way; further: potency means the concentration at half of the fitted maximal effect
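Cells seeded at 1,000/well and cultured 4 h, then compounds added followed by HCVcc-Cre virus (~0.5 moi). After 44 h further culture, luciferase substrate was added, plates held 15 min at room temperature, and luminescence read for 15 sec.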
Vaccinia Venus – vaccinia inhibition (Venus reporter); Vaccinia virus Venus reporter expression, fluorescence; Potency, µM (highest dose often 36.5 µM), inactives show at the highest dose activity change, negative = inhibition, hits mostly inhibitors; 330,000 compounds, 0.46% hits; calls by dose curve; tested in A549 cells; further: potency means the concentration at half of the fitted maximal effect; nearly all actives have a fitted effect of over 30% in size
Lassa entry inh – Lassa virus entry inhibition; Lassa virus pseudotype entry inhibition, cell reporter; Potency, µM (highest dose often 37.9 µM), without a hit: at the highest dose activity change, negative = inhibition, most hits filed as inhibitors; 300,000 compounds, 1.2% hits; AID 540256; calls by dose curve; tested in HEK293 cells; further: potency means the concentration at half of the fitted maximal effect; nearly all actives have a fitted effect of over 50% in size
Marburg entry inh – inhibitors of Marburg virus binding or cell entry. Marburg virus pseudotyped entry inhibition, cell reporter. Potency, µM (series often up to 37.8 µM), inactives show at the highest dose activity change, negative = inhibition, actives largely listed as inhibitors. 300,000 compounds, 1.8% hits; calls by dose curve; tested in HEK293 cells; further: potency means the concentration at half of the fitted maximal effect
Numbers without * were called inactive; i = inactive; u = inconclusive; x = no result shown; + = active, no number; [ ] = another dose, or the depositor's remark. An excerpt weighted towards active compounds, which were near 7.8% of everything screened. On the % scale 0 is the no-effect control and ±100 the full control effect.

SMILES	Vaccinia mCherry	HCMV inh	HCV inhibitor	Vaccinia Venus	Lassa entry inh	Marburg entry inh
Cc1cc(-c2ccc(C)c(S(=O)(=O)N3CCOc4ccc(Cl)cc43)c2)on1	u	-39.7	x	-20.3%	u	x
CCOc1ccccc1NC(=O)c1cnc(N2CCOCC2)c2ccccc12	-11.3%	5.7	x	-5.2%	-23.0%[46.1 µM]	x
Cc1ccc(CNc2nc3ccccc3s2)s1	x	54.1	-16.5%	u	6.31µM*	u
Cc1cc(Nc2ccccc2C)nc(-n2nc(C)cc2C)n1	-6.3%[7.34 µM]	-68.6*	x	-6.3%[7.34 µM]	u	x
Cc1ccc(CNC(=O)C2CCN(S(=O)(=O)c3cn(C)cn3)CC2)cc1	i	u	x	-11.2%	-6.5%[46.1 µM]	x
O=C(Nc1sc2c(c1C(=O)O)CCC2)c1ccc(F)cc1	u	31.1	3.3%	-29.7%	u	-16.9%[46.1 µM]
Cc1nc(C)c(-c2csc(Nc3ccc(F)cc3)n2)s1	u	-9.5	4.47µM*	-17.8%	u	u
C[C@@H]1CCCCO[C@@H](CN(C)CC2CCCCC2)[C@@H](C)CN([C@H](C)CO)C(=O)c2cc(NC(=O)Nc3ccc4c(c3)OCO4)ccc2O1	x	9.4	x	x	x	x
COc1ccc2cc(C(=O)N3CCN(Cc4ccc5c(c4)OCO5)CC3)[nH]c2c1	i	0.0	10µM*	-20.8%	u	u
COc1ccc2oc(C(=O)Nc3nc4ccc(S(C)(=O)=O)cc4s3)c(C)c2c1	-9.9%	-60.1*	16.0%	-9.9%	25.3%	-16.6%
O=c1c(-c2ccccc2)coc2c(CN3CCCCC3)c(O)ccc12	x	-24.9	1.2%	x	x	x
NC(=O)[C@@H]1CC2(CC(c3cccc(NC(=O)COc4ccc(Cl)cc4)c3)=NO2)CN1C(=O)COc1ccc(Cl)cc1 (some centres undefined)	u	-18.2	10µM*	u	x	x
C=CCN=C1NC(c2cccc(C(F)(F)F)c2)C(C(=O)OC)=C(C)N1CC (centres undefined)	x	x	x	x	x	12.5%[14.2 µM]
COc1ccc(Cl)cc1NCCC(O)c1ccc(F)cc1 (centres undefined)	x	-29.6	7.08µM*	x	x	x
Cc1noc2ncnc(N3CCCCC3)c12	x	2.4	-4.5%	x	x	x
CCOc1ccccc1NS(=O)(=O)c1ccc(-c2cnc(C3CC3)o2)cc1	-30.5%[7.34 µM]	+	u	-27.2%[7.34 µM]	u	x
CN(C)CCNC(=O)c1ccccc1	x	-24.5	5.7%	x	-9.8%	u
Cc1nn(Cc2ccccc2)c(Cl)c1C(=O)OCC(=O)Nc1cccc2ccccc12	i	-16.0	-21.1%	-1.0%	7.8%	u
Cc1ccc(S(=O)(=O)N(C)c2ccc(C(=O)NCC3CCCO3)cc2)cc1 (centres undefined)	x	-102.3*	13.8%	x	-7.1%	2.0%
CCc1nc2cc(C(=O)N3CCCN(C=O)CC3)cc(NC(=O)c3ccccc3OC)c2n1C	-6.8%	x	x	-0.2%	x	x
Cc1ccc(C(=O)NCCn2c(C)cc3ccccc32)cc1C	-10.6%	-69.2*	x	-13.4%	u	u
CCNc1nc(NC(C)C)nc(N(C#N)Cc2ccccc2)n1	x	55.4	u	u	7.5%	-4.3%[46.1 µM]
COC1=C[C@H](C(=O)NCCNC(C)=O)[C@@]2(C)Cc3ccccc3[C@@H]2CC1=O	x	x	x	x	u	-20.2%[14.2 µM]
Cc1ccccc1OCC(O)CN(Cc1ccccc1O)C1CCCCC1 (centres undefined)	-23.6%	u	-9.3%	u	-16.3%[46.1 µM]	11.2µM*
COC(=O)c1ccccc1NC(=O)c1cc2ccccn2n1	-23.4%	34.7	x	-8.8%	7.9%[46.1 µM]	x
SMILES	Vaccinia mCherry	HCMV inh	HCV inhibitor	Vaccinia Venus	Lassa entry inh	Marburg entry inh
Cc1ccc(C(=O)OCC(=O)N2c3ccccc3NC(=O)C2(C)C)cc1S(=O)(=O)N1CCCCC1	i	-14.3	u	6.9%	0.5%[46.1 µM]	u
COc1ccc(-c2cc(-c3ccc(C)cc3)nc3c2COc2ccccc2-3)cc1	3.5%	-3.4	x	13.3%	u	4.3%[46.1 µM]
COc1cccc([C@H]2C(C(=O)c3sc(C)nc3C)=C(O)C(=O)N2CCN2CCOCC2)c1OC	x	x	x	x	x	9.8%
Cc1ccc(C(=O)N2CCN(c3ncnc4c3cnn4-c3ccccc3)CC2)cc1	x	-76.9*	x	x	x	x
COc1ccc(NC(=S)NNC(=S)Nc2cccc(C(F)(F)F)c2)cc1	u	-76.1*	u	-18.7%[7.34 µM]	u	u
Oc1ccc(-c2[nH]ncc2-c2ccc(Cl)cc2)c(O)c1	x	-32.9	u	x	u	-8.0%
CCC(Oc1ccccc1)C(=O)Nc1ccccc1C(=O)N1CCCCC1 (centres undefined)	i	-8.2	x	-6.8%	u	11.2µM*
CCCOc1ccc(C(=O)Nc2nc(C)c(Cc3ccc4c(c3)OCO4)s2)cc1	u	u	3.55µM*	10µM*	10.1%	34.6%
CCOC(=O)c1sc2nccc(N(C)C)c2c1N=CNOCc1ccccc1	-26.9%	10.6	7.94µM*	-13.7%	u	-15.9%
Cc1cc(Cl)c2oc(C(=O)N3CCN(c4ccncc4)CC3)c(C)c2c1	-11.1%	-40.0	1.26µM*	u	u	3.55µM*
CCOC(=O)C1CCN(C(=O)c2ccc3c(c2)NC(=O)/C(=C/c2ccccc2)S3)CC1	x	u	11.2µM*	x	x	x
CCn1c(=O)cc(SCC(=O)N2CCC(C)CC2)c2ccccc21	x	57.1	u	x	9.9%	u
COc1ccc2c(c1)-c1nc(-n3ncc(C(=O)N(C)CC4CCCN(C)C4)c3C)ncc1CC2 (centres undefined)	-14.9%	x	x	-2.4%	x	x
CCOC(=O)C1(CCOc2ccccc2)CCN(Cc2cccc(F)c2)CC1	x	-91.4*	u	x	x	x
COc1ccc(COC(=O)c2cc([N+](=O)[O-])ccc2N2CCOCC2)cc1F	u	-72.5*	31.6µM*	u	u	u
CCN(CC)c1nc(-c2ccccc2)nc2ccccc12	-7.1%	-62.7*	11.2µM*	-16.5%	-9.4%	u
COc1cccc(Nc2nc(-c3sc(N)nc3C)cs2)c1	i	-0.6	u	5.1%	29.7%	u
CCNC(=O)c1cnc2sc(N3CCC(C)CC3)nn2c1=O	-7.0%	27.3	x	-11.6%	27.0%[46.1 µM]	x
Cc1nonc1C(=O)N/N=C/c1ccc(O)cc1O	8.91µM*	14.5	u	u	u	u
COc1ccc(C(=O)Nn2c(SCc3cccc([N+](=O)[O-])c3)nc3ccccc3c2=O)cc1	i	-70.5*	u	-4.0%	3.26µM*	8.91µM*
CN1CCCC2(CCCN(Cc3nc(Cc4cccc(C(F)(F)F)c4)no3)C2)C1 (centres undefined)	u	-2.6	u	u	18.9%[46.1 µM]	u
Cc1cc(N2CCN(C(c3ccccc3)c3ccccc3)CC2)n2ncnc2n1	-15.5%	-97.3*	1.2%	-2.4%	-1.5%	9.6%
Cn1cc(CCNCc2cn[nH]c2-c2ccc(-c3ccccc3)cc2)cn1	-20.9%	32.9	-24.6%	-13.1%	u	u
CCc1cccc(NC(=O)CSc2ncc3c(n2)-c2ccc(Cl)cc2N(Cc2ccccc2)S3(=O)=O)c1	-25.5%	-2.6	x	-17.7%	19.3%[46.1 µM]	x

Bioassay records: PubChem, National Center for Advancing Translational Sciences (NCATS)
